The assay has as its target T1, GST-Dm-Relish (Drosophila melanogaster, UniProt Q94527 99-473).
T1 sequence: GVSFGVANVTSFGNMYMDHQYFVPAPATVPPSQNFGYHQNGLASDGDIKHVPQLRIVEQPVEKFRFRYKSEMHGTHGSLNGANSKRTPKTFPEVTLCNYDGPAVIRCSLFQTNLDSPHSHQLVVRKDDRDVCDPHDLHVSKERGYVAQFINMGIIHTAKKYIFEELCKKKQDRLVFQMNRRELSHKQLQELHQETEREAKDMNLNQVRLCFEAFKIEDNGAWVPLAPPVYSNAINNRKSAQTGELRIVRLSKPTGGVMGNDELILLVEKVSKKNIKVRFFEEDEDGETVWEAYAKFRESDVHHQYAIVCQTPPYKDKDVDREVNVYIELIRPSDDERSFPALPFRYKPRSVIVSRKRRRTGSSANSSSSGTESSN
Description: protein-binding microarray (PBM); PBM: ~300 nM protein, 6 mM HEPES pH 7.8, 80 mM KCl, 0.5 mM EDTA, 0.5 mM EGTA, 6% glycerol, 35 ng/ul poly-dIdC, 1% milk, 1 h, room temperature; Ap Aiptasia and Nv Nematostella (sea anemones) / Co Capsaspora / Aq Amphimedon (sponge) / Dm Drosophila / Hu human; RHD is the Rel homology domain; high values mean tight binding. The following applies: dsDNA, one strand shown.
For the sequence “CCGATTAACATCAGGCGGTAAGGTGATGTTAATCGGGTCTTGATTCGCTTGACGCTGCTG”, the binding signal stood at 1.01 z-score.
“CCGATTAACATCAGAATTTCCTATGATGTTAATCGGGTCTTGATTCGCTTGACGCTGCTG” yielded a binding signal of 1.23 z-score.
Sequence “CCGATTAACATCAGCATCCACGGTGATGTTAATCGGGTCTTGATTCGCTTGACGCTGCTG” had a binding signal of 1.01 z-score.
The sequence “CCGATTAACATCAGGAAAGAACATGATGTTAATCGGGTCTTGATTCGCTTGACGCTGCTG” yielded a binding signal of 3.57 z-score.
“CCGATTAACATCACTTAGTACGGTGATGTTAATCGGGTCTTGATTCGCTTGACGCTGCTG” gave a binding signal of 1.1 z-score.
The value for “CCGATTAACATCAAATTTTCCACTGATGTTAATCGGGTCTTGATTCGCTTGACGCTGCTG” was 1.2 z-score.
The value for “CCGATTAACATCAAATAATTTCCTGATGTTAATCGGGTCTTGATTCGCTTGACGCTGCTG” was 1.21 z-score.
With “CCGATTAACATCAAAATTCCATATGATGTTAATCGGGTCTTGATTCGCTTGACGCTGCTG”, the binding signal was determined as 1.14 z-score.
Sequence “CCGATTAACATCACGTAAATCCATGATGTTAATCGGGTCTTGATTCGCTTGACGCTGCTG” registered a binding signal of 1 z-score.
The value for “CCGATTAACATCACGTATTTTCCTGATGTTAATCGGGTCTTGATTCGCTTGACGCTGCTG” was 1.2 z-score.
Under “CCGATTAACATCACGTGATTTCCTGATGTTAATCGGGTCTTGATTCGCTTGACGCTGCTG” stands 4.11 z-score; under “CCGATTAACATCAGAAAATTACATGATGTTAATCGGGTCTTGATTCGCTTGACGCTGCTG”, 3.43 z-score.
The value for “CCGATTAACATCAGGAAAAATACTGATGTTAATCGGGTCTTGATTCGCTTGACGCTGCTG” was 1.36 z-score; that for “CCGATTAACATCATAAAAAAAAATGATGTTAATCGGGTCTTGATTCGCTTGACGCTGCTG” was 1.27 z-score.
“CCGATTAACATCAATGGATTTCCTGATGTTAATCGGGTCTTGATTCGCTTGACGCTGCTG” returned a binding signal of 1.12 z-score.
In turn, “CCGATTAACATCACGGAATGTACTGATGTTAATCGGGTCTTGATTCGCTTGACGCTGCTG” returned a binding signal of 1.8 z-score.
The sequence “CCGATTAACATCACAGAAAATCCTGATGTTAATCGGGTCTTGATTCGCTTGACGCTGCTG” showed a binding signal of 1.19 z-score.
Take “CCGATTAACATCAGGAAAAACACTGATGTTAATCGGGTCTTGATTCGCTTGACGCTGCTG”: the binding signal is 2.61 z-score.
In turn, “CCGATTAACATCACAAAATTCCATGATGTTAATCGGGTCTTGATTCGCTTGACGCTGCTG” yielded a binding signal of 1.67 z-score.
The sequence “CCGATTAACATCACGTTCTTTCCTGATGTTAATCGGGTCTTGATTCGCTTGACGCTGCTG” came in with a binding signal of 2.3 z-score.
As for “CCGATTAACATCATTTACATTCGTGATGTTAATCGGGTCTTGATTCGCTTGACGCTGCTG”, the binding signal was determined as 1.06 z-score.
The value for “CCGATTAACATCACGAAAAATCCTGATGTTAATCGGGTCTTGATTCGCTTGACGCTGCTG” was 1.48 z-score.
“CCGATTAACATCACCGCAGCATGTGATGTTAATCGGGTCTTGATTCGCTTGACGCTGCTG” registered a binding signal of 1.18 z-score.
The value for “CCGATTAACATCAAAAAAATTACTGATGTTAATCGGGTCTTGATTCGCTTGACGCTGCTG” was 3.61 z-score; that for “CCGATTAACATCACGTAAAATCCTGATGTTAATCGGGTCTTGATTCGCTTGACGCTGCTG” was 1.05 z-score; that for “CCGATTAACATCAGTAAACTCCATGATGTTAATCGGGTCTTGATTCGCTTGACGCTGCTG” was 1.1 z-score.
The sequence “CCGATTAACATCAGTGAATTCCATGATGTTAATCGGGTCTTGATTCGCTTGACGCTGCTG” had a binding signal of 2.81 z-score.
Under “CCGATTAACATCAGGAAACTACATGATGTTAATCGGGTCTTGATTCGCTTGACGCTGCTG” stands 5.23 z-score.
Under “CCGATTAACATCAGGAAAAAACATGATGTTAATCGGGTCTTGATTCGCTTGACGCTGCTG” stands 2.35 z-score; under “CCGATTAACATCAGGAATATACATGATGTTAATCGGGTCTTGATTCGCTTGACGCTGCTG”, 2.59 z-score.
Under “CCGATTAACATCAAAATTCCAATTGATGTTAATCGGGTCTTGATTCGCTTGACGCTGCTG” stands 1.02 z-score; under “CCGATTAACATCAAATATTTTCCTGATGTTAATCGGGTCTTGATTCGCTTGACGCTGCTG”, 1.09 z-score.
For “CCGATTAACATCACGTGTTTTCCTGATGTTAATCGGGTCTTGATTCGCTTGACGCTGCTG”, the binding signal is 1.04 z-score.
Under “CCGATTAACATCAAAATTCCATGTGATGTTAATCGGGTCTTGATTCGCTTGACGCTGCTG” stands 1.36 z-score; under “CCGATTAACATCACAGGAAATCCTGATGTTAATCGGGTCTTGATTCGCTTGACGCTGCTG”, 1.25 z-score.
In the case of “CCGATTAACATCATGTGGTTCTCTGATGTTAATCGGGTCTTGATTCGCTTGACGCTGCTG”, the binding signal is 1.1 z-score.
The value for “CCGATTAACATCAGGAAAATTACTGATGTTAATCGGGTCTTGATTCGCTTGACGCTGCTG” was 1.67 z-score; that for “CCGATTAACATCAGTATTTTCCATGATGTTAATCGGGTCTTGATTCGCTTGACGCTGCTG” was 1.33 z-score.
The value for “CCGATTAACATCAGGAATTACACTGATGTTAATCGGGTCTTGATTCGCTTGACGCTGCTG” was 3.55 z-score; that for “CCGATTAACATCAGGAAAATCACTGATGTTAATCGGGTCTTGATTCGCTTGACGCTGCTG” was 3.47 z-score.

The record behind these values is publication PMC5700166.
